Test results as given in PubChem BioAssay AID720533 (National Center for Advancing Translational Sciences (NCATS), 2013).
“And” between values parts separate entries of the source, which are not always exact repeats. Identical values can stand only once. Screen size: about 18,000 compounds; about 750 (4.2%) were called active. Inconclusive results (about 13%) are left out. The call rests on the fitted dose curve; tested in HEK293 cells. The entries come from a sample that favours actives as a whole. A call without a number means that no potency is given here. Starred links: 1 amine or outer side, 2 acyl side, 3 side chain; linkers in the order of their positions; H or OH if unused. Positions of bridges follow the written chain, without caps; N, C: chain ends. Non-standard residues stand in square brackets, D forms with d. Residues, ends and D or L forms follow the SMILES beside them. *: point of attachment. X15 = NC1=N[C@@H]([C@H](N[*:1])C(=O)[*:2])C[C@H](O)N1; ΔAla(Z-3-ureido) = NC(=O)N/C=C(\N)C(=O)O; β3hOrn = NCCC[C@H](N)CC(=O)*; Dap = NC[C@H](N)C(=O)O

assay: qHTS for Inhibitors of binding or entry into cells for Lassa Virus; settings: Lassa virus pseudotyped entry inhibition, cell-based qHTS; series mostly up to 49.2 µM
Potency means the concentration at half of the fitted maximal effect.

SMILES | activity change, negative = inhibition | Potency
C[C@H]1CCC[C@@]2(C)CCCC[C@]12O | inactive | 
NCCC[C@H](N)CC(=O)N[C@H]1CNC(=O)[C@H]([C@H]2C[C@H](O)NC(N)=N2)NC(=O)/C(=C/NC(N)=O)NC(=O)[C@H](CO)NC(=O)[C@H](CO)NC1=O (β3hOrn-[Dap]SS[ΔAla(Z-3-ureido)][X15]; lactam 1-C) | inactive | 
CCn1ccnc1C[C@@H]1COc2ccccc2O1 | inactive | 
Cc1csc(-c2nc3ccccc3n2C)n1 | inactive | 
CC(C)c1ccc2c(c1)c(SC(C)(C)C)c(CC(C)(C)C(=O)O)n2Cc1ccc(Cl)cc1 |  | 25.1 µM (active)
C/C=C(\C)C(=O)OC1C(OC(=O)C2(C)OC2C)c2cc3ccc(=O)oc3cc2OC1(C)C (stereo not drawn) | inactive | 
COC(=O)CC1c2ccccc2C(Cc2ccc(OC)cc2)=C(C)N1C(=O)OC (stereo not drawn) | 25.9% [at 8.59 µM] (inactive) and -25.2% [at 8.59 µM] (inactive) | 
CCCCCCN1C[C@H](O)[C@@H](n2cc(COC(=O)c3ccccc3)nn2)C[C@H]1c1ccc(Cl)cc1 | inactive | 
Cc1nc2cc(NC(=O)[C@@H]3C[C@@H](Sc4ccccn4)CN3Cc3ccccc3C)ccc2s1 | inactive | 
CC[C@H]1CN2CCc3cc(OC)c(OC)cc3[C@@H]2C[C@@H]1C[C@H]1NCCc2cc(OC)c(OC)cc21 |  | 0.1 µM (active)
CCOc1ccc(NS(=O)(=O)c2ccc(N)cc2)nn1 | inactive | 
CCc1noc(C)c1C(=O)NCCN1Cc2cc(OC)ccc2OC(CC)C1 (stereo not drawn) | inactive | 
C[C@@H](O)[C@@H]1NC(=O)[C@H](CCCCN)NC(=O)[C@H](Cc2c[nH]c3ccccc23)NC(=O)[C@H](Cc2ccccc2)NC(=O)[C@H](Cc2ccccc2)NC(=O)[C@H](CC(N)=O)NC(=O)[C@H](CCCCN)NC(=O)[C@@H](NC(=O)[C@@H]2CCCN2)CSSC[C@@H](C(=O)N[C@@H](CCCCN)C(=O)O)NC(=O)[C@H](CO)NC(=O)[C@H](CO)NC(=O)[C@H](Cc2ccccc2)NC1=O (H-PCKNFFWKTFSSCK-OH; disulfide 2-13) | inactive | 
COc1ccc(C2CC(=O)Oc3ccc(C(C)(C)C)cc32)cc1 (stereo not drawn) | inactive | 
C[C@@]12CC[C@H]3[C@@H](CC[C@]4(O)C[C@H](O)CC[C@@]34C=O)[C@]1(O)CC[C@@H]2C1=CC(=O)OC1 |  | 1.26 µM (active)
Cc1cnc(C(=O)N2CCOc3ccc(CN4CCCC(C(=O)c5cccnc5)C4)cc3C2)[nH]1 (stereo not drawn) | inactive | 
O=c1c(O)c(-c2ccc(O)cc2)oc2ccccc12 | inactive | 
COc1c(O)c2c(=O)cc(OC)c3c4c(OC)cc(=O)c5c(O)c(OC)c6c(c(c1C[C@@](C)(O)[C@H]6C(C)=O)c23)c54 |  | 35.5 µM (active)
CCCC[C@]12Cc3cc(C#N)ccc3[C@H](O1)c1c(cc(-c3ccccc3)oc1=O)O2 | 20.3% [at 8.59 µM] (inactive) | 
CCCCCC(=O)N1C[C@H](n2cc(COC(=O)c3ccccc3)nn2)[C@@H](O)C[C@H]1c1ccc(Cl)cc1 | inactive | 
CO[C@]1(NC(=O)CSC(F)F)C(=O)N2C(C(=O)O)=C(CSc3nnnn3CCO)CO[C@H]21 | inactive | 
Cc1ccc(-c2nn(CC(C)(C)C)c3ncnc(N)c23)cc1 | inactive | 
CCN1CCN(C(=O)N[C@@H](C(=O)N[C@@H]2C(=O)N3C(C(=O)O)=C(CSc4nnnn4C)CS[C@H]23)c2ccc(O)cc2)C(=O)C1=O | inactive | 
O=C(/C=C/c1ccccc1)c1ccccc1O | inactive | 
CC[C@@]12C=C(/C=C/c3ccccc3)[C@](CC)(C1)[C@H](c1ccccc1)CC2=O | inactive | 
c1ccc(CN2CCN(Cc3ccc4c(c3)CN(Cc3c[nH]c5ccccc35)CCO4)CC2)nc1 | inactive | 

SMILES | activity change, negative = inhibition | Potency
C/C(Nc1ccc2oc(=O)ccc2c1)=C1/C(=O)CC2[C@@H]1C2(C)C (stereo partly drawn) | inactive | 
COc1ccccc1N1CCN(CCN2C(=O)c3ccccc3C(C)(C)C2=O)CC1 | inactive | 
COC1=C[C@H](C(=O)N[C@H]2CCCC[C@H]2NC(C)=O)[C@H](C)[C@@H](c2ccccc2)CC1=O | -1.51% [at 8.59 µM] (inactive) | 
CC1(C)OC[C@@H](COC(=O)CCc2ccc(OC[C@@H](O)CNCCNC(=O)N3CCOCC3)cc2)O1 | inactive | 
COC(=O)C(C(=O)OC)C1c2ccccc2C=C(C2CC2)N1C(=O)OC (stereo not drawn) | inactive | 
O=C1C(c2ccccn2)=[N+]([O-])c2ccccc21 | inactive | 
CCCCCCCC1=Cc2ccc(F)cc2C(C(C(=O)OC)C(=O)OC)N1C(=O)OC (stereo not drawn) | inactive | 
Cc1c(O)cc(O)c2c(=O)c(-c3ccc(O)cc3)coc12 | inactive | 
CO[C@@H]1C[C@@H](C[C@H]2CC[C@H](C)[C@@H]([C@@H](C)C(=O)O)O2)O[C@]2(O[C@](C)([C@H]3CC[C@@](C)(C4OC([C@H]5O[C@@](O)(CO)[C@H](C)C[C@@H]5C)C[C@@H]4C)O3)C[C@H]2C)[C@@H]1C (stereo partly drawn) |  | 3.16 µM (active)
CO[C@@]12[C@@H](COC(N)=O)C3=C(C(=O)C(C)=C(N)C3=O)N1C[C@@H]1N[C@@H]12 | inactive | 
C=C(C)C(O)C=CC=Cc1ccccc1 (stereo not drawn) | 46.4% [at 8.59 µM] (inactive) | 
CCCCCCCCCCCC(=O)O[C@H](CC(=O)O)C[N+](C)(C)C | inactive | 
OCCN1CCN(CC/C=C2\c3ccccc3Sc3ccc(C(F)(F)F)cc32)CC1 | -11% [at 17.8 µM] (inactive) | 
COc1c(O)cc2oc(-c3ccc(O)c(O)c3)cc(=O)c2c1O | inactive | 
O=C(CCN1Cc2ccccc2OC(c2ccccc2)C1)N[C@@H]1CS(=O)(=O)C[C@H]1O (stereo partly drawn) | inactive | 
CCOC(=O)C1=C(C(=O)OCC)C(C(=O)OCC)N(S(=O)(=O)C(F)(F)F)c2ccccc21 (stereo not drawn) | inactive | 
Cc1cccc(CN2CCN(C3CN(Cc4cn(Cc5ccccc5F)nn4)S(=O)(=O)C3)CC2)c1 (stereo not drawn) | inactive | 
O=c1cc(CN2CCCCCCC2)c2c(ccc3ccccc32)o1 | inactive | 
CC(=O)c1c(O)c(C)c(O)c(Cc2c(O)c3c(c(C(=O)/C=C\c4ccccc4)c2O)OC(C)(C)C=C3)c1O |  | 15.8 µM (active)
CC(C)[C@@H](OCc1ccccc1)[C@H](C)C=NOC[C@@H](C)[C@H](OCc1ccccc1)C(C)C | 8.86% [at 8.59 µM] (inactive) | 
Cc1cc2oc(=O)cc(-c3ccccc3)c2c(C)c1/C=C/c1ccc(F)cc1 | inactive | 
Nc1nc(/C(=C/CC(=O)O)C(=O)N[C@@H]2C(=O)N3C(C(=O)O)=CCS[C@H]23)cs1 | inactive | 
CCCN(C/C=C/I)C1CCc2ccc(O)cc2C1 (stereo not drawn) | inactive | 
COC(=O)c1c(OCc2ccc(F)cc2)cc(=O)n2c1CCN(Cc1ccc3cccnc3c1)CC2 | inactive | 
Fc1ccc(Cl)cc1-c1nc(Nc2ccncc2)c2nccnc2n1 | inactive | 
C[C@@H]1CC[C@H]2C(=O)N(Cc3ccc(Cl)cc3)C[C@@H](O)CN2[C@@H]1c1cccc(Br)c1 | 6.98% [at 8.59 µM] (inactive) | 

SMILES | activity change, negative = inhibition | Potency
Cc1nnc(C(=O)NC(C)(C)c2nc(C(=O)NCc3ccc(F)cc3)c(O)c(=O)n2C)o1 | inactive | 
COC1=C[C@H](C(=O)NCCNC(C)=O)[C@H](C)[C@@H](c2ccccc2)CC1=O | -0.439% [at 8.59 µM] (inactive) | 
CC(=O)OCC(=O)[C@@]1(O)CCC2C3CCC4=CC(=O)CC[C@]4(C)C3C(=O)C[C@]21C (stereo partly drawn) | inactive | 
CCOC(=O)CCN1C(=O)[C@@H]2[C@H]3[C@H](O)[C@H](O)CC(=NOCC(C)C)[C@@H]3CC[C@H]2C1=O | -24.6% [at 8.59 µM] (inactive) | 
CC(C)CNc1cccc2c1S(=O)(=O)N[C@H](CC(C)C)CO2 | inactive | 
NNc1nnc(Cc2ccncc2)c2ccccc12 | inactive | 
O=C(O)CCC(=O)O | inactive | 
O=c1c(CN2CCOc3ccc(CN4CCC(Oc5cccnc5)CC4)cc3C2)coc2ccccc12 | inactive | 
CN1CC(O)c2cc(N=NC(N)=O)c(O)cc21 (stereo not drawn) | inactive | 
O=C(Nc1ccc(C(=O)O)c(O)c1)c1ccccc1 | inactive | 
CNC(=O)C[C@H]1C(=O)N(Cc2ccccc2)C[C@@H]1CSC | inactive | 
COc1cccc([C@@H]2Oc3ccc(Br)cc3C(=O)[C@H]2OC(=O)NCCc2ccc(OC)c(OC)c2)c1 | inactive | 
COc1ccc(CCNc2ncnc3sc(C(=O)N4CCCC4)c(C)c23)cc1OC | inactive | 
CCCC1C(=O)N2C(N(C)C)=Nc3ccc(C)cc3N2C1=O (stereo not drawn) | inactive | 
CCCCCCCC/C=C\CCCCCCCC(=O)OC[C@H](CO)OC(C)=O | inactive | 
COc1ccccc1-c1ccnc(-n2ncc(C(=O)NCCc3ccncc3)c2C)n1 | inactive | 
CN1CCCC1CCO[C@@](C)(c1ccccc1)c1ccc(Cl)cc1 (stereo partly drawn) |  | 12.6 µM (active)
CN1CCCCCC1C(=O)NCCN1Cc2ccccc2OC(c2ccsc2)C1 (stereo not drawn) | inactive | 
CCC1CN(CCNC(=O)c2cccnc2C)Cc2cc(OC)ccc2O1 (stereo not drawn) | inactive | 
Nc1ncnc2c1ncn2C1CC(O)C(CO)O1 (stereo not drawn) | inactive | 
O=S(O)CNc1ccc(S(=O)(=O)c2ccc(NCS(=O)O)cc2)cc1 | inactive | 
COc1cc(C(=O)N2CCOCC2)cc(OC)c1OC | inactive | 
CCCCCCN1C[C@@H](O)[C@H](n2cc(-c3ccc(F)cc3)nn2)C[C@H]1c1ccccc1 | inactive | 
CCOC(=O)C1C/C(=C\C(C)=O)c2cccc(C(F)(F)F)c2O1 (stereo not drawn) | inactive | 
C[C@@H]1C[C@H]2CC[C@H](O2)[C@H](C)C(=O)O[C@@H](C)C[C@@H]2CC[C@@H](O2)[C@@H](C)C(=O)O[C@H](C)C[C@H]2CC[C@H](O2)[C@H](C)C(=O)O[C@@H](C)C[C@@H]2CC[C@@H](O2)[C@@H](C)C(=O)O1 |  | 0.562 µM (active)
C=CCC1CCC(=O)N2CCCC12 (stereo not drawn) | inactive | 
